Compound activity: PubChem BioAssay, Sanford-Burnham Center for Chemical Genomics
MLLE-PAM2 inh = inhibitors of PABP1 MLLE–PAM2 peptide binding, primary screen, biochemical, fluorescence polarization, FITC-PAM2, GST-MLLE | Polyadenylate-binding protein 1 (Homo sapiens), P11940 | 360,000 tested, 0.36% active | inhibition, % at 20 µM; in the data active means inhibition above about 35%, passing the limit was not always enough;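 further: plate controls were DMSO wells with GST-MLLE for no effect and wells lacking GST-MLLE protein for full effect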
APOBEC3A inh = APOBEC3A ssDNA deaminase inhibitors, primary screen, selectivity assay for APOBEC3G inhibitor project, biochemical, FAM/TAMRA oligo cleavage fluorescence; recombinant A3A, FAM/TAMRA ssDNA deamination fluorescence; inhibition, % at 20 µM; 330,000 tested, 0.41% active;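 active means at least 40% inhibition at 20 µM here, with at most 30% in a related deaminase screen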;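 further: plate controls were A3A with DMSO for no effect and wells lacking A3A enzyme for full effect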
PABP FP inh = PABP poly(A) RNA binding inhibitors, primary screen, biochemical, fluorescence polarization, uHTS. calls only at 35 µM. 290,000 tested, 1% active;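 further: calls also rest on retests at 20 µM and on dose response follow-up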
eIF4H FP inh = human eIF4H binding inhibitors, primary screen, translation initiation inhibitor project, biochemical, uHTS, fluorescence polarization. eIF4H fluorescence polarization binding assay. AID 2012, 2009. 290,000 tested, 0.94% active. inhibition, % at 35 µM;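 further: calls also rest on retests at 20 µM and on dose response follow-up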
APOBEC3G inh = APOBEC3G DNA deaminase inhibitors, primary screen, biochemical, fluorescence, single-stranded DNA substrate, uHTS | inhibition, % at 20 µM | recombinant A3G, ssDNA deamination FAM/TAMRA fluorescence | 330,000 tested, 0.28% active | DNA dC->dU-editing enzyme APOBEC-3G (Homo sapiens), Q9HC16;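 active means inhibition of at least 40% at 20 µM, with no more than 30% in the related APOBEC3A deaminase screen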;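 further: plate controls were DMSO wells with A3G for no effect and wells lacking A3G enzyme for full effect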
Target sequence (Q9HC16 whole entry, looked up): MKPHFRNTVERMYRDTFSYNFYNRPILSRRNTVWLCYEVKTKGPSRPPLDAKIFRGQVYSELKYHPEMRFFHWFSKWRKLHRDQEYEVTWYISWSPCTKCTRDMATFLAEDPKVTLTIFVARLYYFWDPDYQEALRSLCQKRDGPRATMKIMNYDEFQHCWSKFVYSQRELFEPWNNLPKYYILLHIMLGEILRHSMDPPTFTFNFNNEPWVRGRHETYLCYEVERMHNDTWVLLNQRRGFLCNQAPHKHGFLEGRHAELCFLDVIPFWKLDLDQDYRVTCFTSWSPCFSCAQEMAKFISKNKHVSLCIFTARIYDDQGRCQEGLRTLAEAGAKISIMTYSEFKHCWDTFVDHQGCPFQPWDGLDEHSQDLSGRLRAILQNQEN
PHOSPHO1 inh = PubChem AID 1565 | 290,000 tested, 1.1% active | Phosphoethanolamine/phosphocholine phosphatase (Homo sapiens), Q8TCT1 | inhibition, % at 13.3 µM | recombinant PHOSPHO1, absorbance phosphatase assay; in the data active means inhibition above about 60%
Target sequence (Q8TCT1 whole entry, looked up): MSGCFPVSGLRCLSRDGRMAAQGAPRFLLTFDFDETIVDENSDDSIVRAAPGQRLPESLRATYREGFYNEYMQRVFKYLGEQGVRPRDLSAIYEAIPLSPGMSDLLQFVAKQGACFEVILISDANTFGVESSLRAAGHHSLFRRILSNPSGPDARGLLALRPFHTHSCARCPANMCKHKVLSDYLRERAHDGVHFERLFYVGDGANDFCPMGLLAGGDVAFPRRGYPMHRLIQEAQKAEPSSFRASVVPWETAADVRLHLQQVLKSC
A3A conf = APOBEC3A deaminase inhibitors, retest, confirmation, selectivity assay for APOBEC3G inhibitor project, biochemical, single concentration, fluorescence readout; AID 493151, 2011; 1,400 tested, 63% active; shares compounds with APOBEC3A inh; recombinant A3A, ssDNA deaminase UDG fluorescence assay; inhibition, % at 20 µM;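 active means inhibition reaching a set limit, 80% of the first screen's cutoff, at 20 µM in any replicate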;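 further: plate controls were DMSO wells with A3A for no effect and wells lacking A3A enzyme for full effect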
UDG ctr A3A = E. coli UDG inhibitors, confirmation, counter-screen for APOBEC3A inhibitor project, biochemical, single concentration, fluorescence, FAM/TAMRA oligo | shares compounds with APOBEC3A inh | UDG counterscreen, FAM/TAMRA uracil oligo fluorescence | inhibition, % at 20 µM | 1,000 tested, under 10 active
* = called active by the depositor; i = inactive; x = no result given; + = active, no number. An excerpt weighted towards active compounds, which were near 2.6% of everything screened. Unless noted, how the calls were made is not given here.

SMILES | MLLE-PAM2 inh | APOBEC3A inh | PABP FP inh | eIF4H FP inh | APOBEC3G inh | PHOSPHO1 inh | A3A conf | UDG ctr A3A
S=c1[nH]nc(-c2cc(-c3ccco3)[nH]n2)n1-c1ccccc1 | -2 | -3 | i | 6 | 20 | 20 | x | x
Cc1ccc(Cl)cc1NC(=S)Nn1cnnc1 | 16 | -5 | i | -7 | 12 | 10 | x | x
CN(C)c1ccc(-c2csc(C(O)c3cccc(Cl)c3)n2)cc1 (stereo not given) | -9 | x | x | x | x | x | x | x
O=C(Nc1ccccc1C(=O)O)c1cncc(Br)c1 | -111 | 58* | i | 0.6* | 18 | 57 | 7 | x
COc1ccccc1-c1noc(CCC(=O)NC2CCCC2)n1 | 14 | 45* | i | -2 | -10 | 37 | 1 | 0
Cc1cn([C@H]2C[C@H](O)[C@@H](CNCc3cnc(N4CCOCC4)s3)O2)c(=O)[nH]c1=O | -5 | x | x | x | x | x | x | x
COc1ccc(Br)cc1CN(C)C(=O)C1=CC=CN2CCS(=O)(=O)N=C12 | -94 | 55* | x | x | 3 | x | 51* | 3
Cc1cc(NC(=O)c2ccc(Cl)cc2)no1 | 11 | -6 | i | -15 | -4 | 28 | x | x
COc1cc2ccc3c(CCN(C)C)cc(OC)c(OC)c3c2cc1OC | -54 | 55* | + | -7 | 19 | 3 | 23 | x
O=C(Nc1ccc2c(c1)nc1n2CCN(C2CCCCC2)C1)NC1CCCCC1 | x | -6 | i | 1 | -5 | 33 | x | x
Cc1cccc(C)c1NC(=O)CN(C)C(=O)c1cc(S(=O)(=O)N2CCOCC2)ccc1N1CCCC1 | -58 | 46* | x | x | 13 | x | -1 | x
CCC(=O)Nc1cc(C(=O)O)ccc1S(=O)(=O)c1ccc(C)cc1 | 4 | 47* | i | 86 | 10 | 0 | 52* | 0
CCN(C(=O)COC(=O)/C=C/c1ccco1)C1CCCCC1 | 10 | 32 | x | x | 5 | x | x | x
CC(C)Cc1nc(S(=O)(=O)c2ccc(Cl)cc2)c(N2CCOCC2)o1 | 30 | -4 | i | -9 | -3 | 24 | x | x
C/C=C(/C)C(=O)Nc1cccc(C2=NOC3(C2)C[C@H](C(N)=O)N(C(=O)c2ccc(Cl)cc2)C3)c1 (stereo not given in full) | -19 | -3 | i | -7 | -7 | 13 | x | x
CCOC(=O)c1ccc(OCC2NCCc3cc(OC)c(OC)cc32)cc1 (stereo not given) | 10 | -2 | i | 8 | 4 | 27 | x | x
CCOC(=O)c1[nH]c2ccc(Br)cc2c1NC(=O)CCN1CCCCC1 | x | x | i | -2 | x | -19 | x | x
Cc1ccc[n+](C(C(=S)NCc2ccco2)=C([O-])c2ccccc2Cl)c1 | 0 | x | x | x | x | x | x | x
Cc1ccccc1N=C1NC(=O)/C(=C/c2cccn2-c2cccc(C(=O)O)c2)S1 | x | 50* | i | 98* | 6 | 53 | 43* | -3
CC(=O)Nc1ccc(NC(=O)C(C)OC(=O)c2cccc(S(=O)(=O)N3CCCC3)c2)cc1 (stereo not given) | -82 | 42* | x | x | 16 | x | 6 | x
CN(Cc1ccc(Cl)c(Cl)c1)C(=O)C1=CC=CN2CCS(=O)(=O)N=C12 | -103 | 47* | x | x | 15 | x | 43* | -2
O=C(O)COc1ccc(Br)cc1/C=N\Nc1ccccn1 | 7 | -6 | i | -2 | -9 | 10 | x | x
CCOC(=O)c1c(NC(=O)Cn2nc(C(F)(F)F)cc2C)sc(C)c1C | 21 | 45* | i | -2 | -6 | -1 | 1 | 4
O=[N+]([O-])c1cccc(C=Nc2cccc3ccccc23)c1O | 19 | -6 | i | 42 | 13 | 29 | x | x
CC(C)n1c(=O)c2ccccc2n1Cc1cn(-c2ccccc2)nn1 | -1 | x | x | x | x | x | x | x
SMILES | MLLE-PAM2 inh | APOBEC3A inh | PABP FP inh | eIF4H FP inh | APOBEC3G inh | PHOSPHO1 inh | A3A conf | UDG ctr A3A
COc1c(C)cc(C(O)c2ncc(-c3ccccc3F)[nH]2)cc1C (stereo not given) | 18 | x | x | x | x | x | x | x
CC(=O)Nc1ccc(Nc2nnc(-c3ccc(C)c(S(N)(=O)=O)c3)c3ccccc23)cc1 | 9 | 61* | i | -4 | -9 | 28 | -1 | -2
Cc1cc(=O)n(CCc2ccccc2)c(O)c1C#N | -44 | -11 | i | -9 | -3 | 2 | x | x
CCN1CCN(c2ccc(S(=O)(=O)N3CCCCC3)cc2NC(=O)/C=C/c2ccc(OC(F)F)cc2)CC1 | -118 | 46* | x | x | 12 | x | 59* | 2
O=P(c1ccccc1)(c1ccccc1)c1cc(S(=O)(=O)O)ccc1O | -9 | 83* | + | 78* | 17 | 11 | 63* | -2
CN(C(=O)CN1C(=O)/C(=C/c2ccccc2F)SC1=S)C1CCS(=O)(=O)C1 (stereo not given) | 26 | -3 | i | -4 | -2 | 14 | x | x
CCc1cccc(C)c1NC(=O)c1cc(=O)[nH]c2ccc(S(=O)(=O)N3CCOCC3)cc12 | -100 | 43* | x | x | 3 | x | 35* | -3
[O-][n+]1c(/C=C/c2ccccc2)ccc2ccccc21 | 3 | -4 | i | 19 | -6 | 19 | x | x
O=C(CC[C@H]1O[C@@H](n2ccc(=O)[nH]c2=O)[C@H](O)[C@@H]1O)NC1CCN(Cc2ccccc2)C1 (stereo not given in full) | -6 | x | x | x | x | x | x | x
Cc1ccc(C(c2c(O)nc3n(c2=O)CCS3)c2c(O)nc3n(c2=O)CCS3)cc1 | 13 | 53* | i | 0 | -3 | -13 | 11 | 2
C/C(=N\NC(=S)Nc1cccc(C)c1)c1cccc(N)c1 | 33 | 0 | i | -2 | -4 | 8 | x | x
CC1=CC(C)(C)[N+](C)(C)c2ccccc21 | -98 | 77* | + | -8 | 14 | 24 | 72* | -35
Nn1c(SCc2ccc(Br)cc2)nnc1-c1ccccn1 | -14 | 0 | i | 9 | 1 | 38 | x | x
O=C(c1cccc(Oc2c(Cl)cccc2[N+](=O)[O-])c1)N1CCOCC1 | 1 | -2 | i | -5 | -5 | 27 | x | x
CCNc1ccc(S(=O)(=O)N(C)C)cc1[N+](=O)[O-] | -141 | 67* | i | 2 | 21 | 28 | 54* | x
COc1ccc(CC(=O)Nc2cccc(/C(C)=N/NC(=O)c3cccc([N+](=O)[O-])c3)c2)cc1 | -4 | 72* | i | 0 | 1 | 38 | 1 | x
